Experimental data: PubChem BioAssay (Tox21)
Records with an inconclusive call do not appear. Activity calls are given as the source filed them. Unless noted, calls follow the shape of the full dose curve.

Columns and labels:
[1] = qHTS assay to identify small molecule agonists of the peroxisome proliferator-activated receptor delta (PPARd) signaling pathway - cell viability counter screen (AID 743211; active = well fitted curve in the direction sought with a large enough effect in the repeat runs; an effect the other way counts as inactive or inconclusive; also: nearly all actives have a fitted effect of over 55% in size)
Procedure, shortened: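 Viability of GeneBLAzer PPARd UAS-bla HEK293H cells was assessed after 17 h compound incubation at 37C, using CellTiter-Glo reagent added after the reporter read and luminescence recorded 30 min later.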

[2] = molecular target: Peroxisome proliferator-activated receptor delta (Homo sapiens) (UniProt Q03181); assay: qHTS assay to identify small molecule agonists of the peroxisome proliferator-activated receptor delta (PPARd) signaling pathway (AID 743212)
Procedure, shortened: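 Tox21 library screened in GeneBLAzer PPARd UAS-bla HEK293H cells. After compound treatment at 37 C, a FRET-based beta-lactamase substrate was applied for 2 h and fluorescence recorded.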

[3] = qHTS assay to identify small molecule antagonists of the peroxisome proliferator-activated receptor delta (PPARd) signaling pathway - cell viability counter screen (AID 743213; active = well fitted curve in the direction sought with a large enough effect in the repeat runs; an effect the other way counts as inactive or inconclusive; also: nearly all actives have a fitted effect of over 50% in size)
Procedure, shortened: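 HEK293H cells with the PPARd UAS-bla reporter, co-treated 17 h at 37 C with compounds and L165041 (300 nM final), were lysed with CellTiter-Glo. Luminescence indicated viable cell content.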

[4] = molecular target: Peroxisome proliferator-activated receptor delta (Homo sapiens) (UniProt Q03181); assay: qHTS assay to identify small molecule antagonists of the peroxisome proliferator-activated receptor delta (PPARd) signaling pathway (AID 743215; active = well fitted inhibition curve with a large enough effect in the signal ratio in the repeat runs, not every such curve was filed as active; the % refers to the signal ratio;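 also: cells stimulated with agonist L165041 at 300 nM final during compound exposure; series mostly up to about 62 µM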)
Procedure, shortened: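 Screen format: qHTS, antagonist mode. HEK293H PPARd-bla cells received compound and 300 nM L165041 (final), 17 h, 37 C. Beta-lactamase detected via FRET substrate fluorescence, 2 h, room temperature.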

[5] = molecular target: Bile acid receptor (Homo sapiens) (UniProt Q96RI1); assay: qHTS assay to identify small molecule antagonists of the farnesoid-X-receptor (FXR) signaling pathway (AID 743217; active = well fitted inhibition curve with a large enough effect in the signal ratio in the repeat runs, not every such curve was filed as active; the % refers to the signal ratio)
Procedure, shortened: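 Quantitative HTS, beta-lactamase reporter format: FXR-UAS-bla HEK 293T cells co-treated 16 h at 37 °C with compounds and 50 uM final chenodeoxycholic acid, then read by B/G FRET fluorescence.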

[6] = qHTS assay to identify small molecule agonists of the farnesoid-X-receptor (FXR) signaling pathway - cell viability counter screen (AID 743218; active = well fitted curve in the direction sought with a large enough effect in the repeat runs; an effect the other way counts as inactive or inconclusive; also: nearly all actives have a fitted effect of over 45% in size)
Procedure, shortened: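 Same-well cytotoxicity check on FXR-UAS-bla HEK 293T cells: 5 h attachment, 16 h compound at 37 C, CellTiter-Glo luminescence read at room temperature after 30 min.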

[7] = molecular target: Bile acid receptor (Homo sapiens) (UniProt Q96RI1); assay: qHTS assay to identify small molecule agonists of the farnesoid-X-receptor (FXR) signaling pathway (AID 743220; active = well fitted activation curve with a large enough effect in the signal ratio in the repeat runs, not every such curve was filed as active; the % refers to the signal ratio)
Procedure, shortened: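 FXR-UAS-bla HEK 293T cells carrying a UAS-driven beta-lactamase reporter were plated for 5 h at 37C/5% CO2, then exposed to DMSO-dissolved Tox21 10K compounds for 16 h at 37C. A LiveBLAzer B/G FRET substrate was loaded for 2 h at room temperature before fluorescence reading.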

[8] = qHTS assay to identify small molecule antagonists of the farnesoid-X-receptor (FXR) signaling pathway - cell viability counter screen (AID 743221; active = well fitted cell-killing curve with a large enough effect in the repeat runs, not every such curve was filed as active; also: nearly all actives have a fitted effect of over 50% in size)
Procedure, shortened: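 Quantitative HTS of the Tox21 10K library run in parallel with the beta-lactamase reporter read. HEK 293T cells carrying a UAS-driven bla reporter got compound and 50 uM CDCA (final) for 16 h; ATP-based luminescence followed.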

[9] = molecular target: Vitamin D3 receptor (Homo sapiens) (UniProt P11473); assay: qHTS assay to identify small molecule agonists of the vitamin D receptor (VDR) signaling pathway (AID 743222)
Procedure, shortened: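 Using LiveBLAzer B/G FRET detection, agonism was scored in VDR-bla cells exposed overnight (16 h, 37C) to DMSO-dissolved compounds; substrate incubation was 2 h at room temperature.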

[10] = molecular target: Vitamin D3 receptor (Homo sapiens) (UniProt P11473); assay: qHTS assay to identify small molecule antagonists of the vitamin D receptor (VDR) signaling pathway (AID 743223; active = well fitted inhibition curve with a large enough effect in the signal ratio in the repeat runs, not every such curve was filed as active; the % refers to the signal ratio)
Procedure, shortened: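 Fluorescence from LiveBLAzer B/G FRET substrate, read after 2 h at room temperature, reflects beta-lactamase reporter activity in VDR-bla cells treated 16 h at 37C with compounds and agonist 1alpha,25-dihydroxyvitamin D3 (3 nM final).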

[11] = qHTS assay to identify small molecule agonists of the vitamin D receptor (VDR) signaling pathway - cell viability counter screen (AID 743224; active = well fitted curve in the direction sought with a large enough effect in the repeat runs; an effect the other way counts as inactive or inconclusive; also: series mostly up to about 63 µM; nearly all actives have a fitted effect of over 50% in size)
Procedure, shortened: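 Counter screen for cytotoxicity: VDR-bla cells at 2,000 cells/well, 16 h compound exposure, then CellTiter-Glo luminescence after the beta-lactamase measurement.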

[12] = qHTS assay to identify small molecule antagonists of the vitamin D receptor (VDR) signaling pathway - cell viability counter screen (AID 743225; active = well fitted curve in the direction sought with a large enough effect in the repeat runs; an effect the other way counts as inactive or inconclusive; also: nearly all actives have a fitted effect of over 50% in size)
Procedure, shortened: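 Cells (VDR-UAS-bla HEK 293T) are plated, rested 4 h at 37C, dosed with compound and 3 nM final 1-alpha,25-dihydroxy vitamin D3, and incubated 16 h. Viability is taken from CellTiter-Glo luminescence in the reporter wells.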

[13] = qHTS assay to identify small molecule agonists of the NFkB signaling pathway - cell viability counter screen (AID 1159515); also: series mostly up to about 61 µM; nearly all actives have a fitted effect of over 55% in size
Procedure, shortened: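 Counter screen run alongside the NFkB-bla agonist assay: ME-180 reporter cells exposed to compounds for 5 hr, then lysed with CellTiter-Glo in the same wells. Luminescence, read after 30 min, reflects viable cells.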

[14] = qHTS assay to identify small molecule agonists of the endoplasmic reticulum stress response signaling pathway (AID 1159516; active = well fitted activation curve with a large enough effect in the signal ratio in the repeat runs, not every such curve was filed as active; the % refers to the signal ratio)
Procedure, shortened: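 For this screen, HeLa cells stably carrying beta-lactamase under the ER stress response element received test compounds, positive controls or DMSO for 5 hr at 37 C; B/G FRET substrate was then added and dual-wavelength emission recorded.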

[15] = qHTS assay to identify small molecule agonists of the endoplasmic reticulum stress response signaling pathway - cell viability counter screen (AID 1159517)
Procedure, shortened: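 In parallel with the ESRE reporter read, cytotoxicity was scored by CellTiter-Glo luminescence (30 min, room temperature) on HeLa ESRE-bla cells dosed for 5 hr.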

[16] = qHTS assay to identify small molecule antagonists of the retinoid-related orphan receptor gamma (ROR-gamma) signaling pathway - cell viability counter screen (AID 1159520; active = well fitted curve in the direction sought with a large enough effect in the repeat runs; an effect the other way counts as inactive or inconclusive; also: nearly all actives have a fitted effect of over 50% in size)
Procedure, shortened: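 Tet-on ROR gamma CHO cells were given compounds for 2 hr, then doxycycline hyclate at 1 uM final, and incubated 16 hr at 37 C. Viability was measured as ATP content by CellTiter-Glo luminescence.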

[17] = molecular target: Nuclear receptor ROR-gamma (Homo sapiens) (UniProt P51449); assay: qHTS assay to identify small molecule antagonists of the retinoid-related orphan receptor gamma (ROR-gamma) signaling pathway (AID 1159521; active = well fitted curve in the direction sought with a large enough effect in the repeat runs; an effect the other way counts as inactive or inconclusive; also: nearly all actives have a fitted effect of over 50% in size; also: potency is read from the fitted curve at half-maximal effect)
Procedure, shortened: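 RORγ antagonism is scored from reduced reporter luminescence in Tet-on CHO cells. Induction used 1 uM final doxycycline hyclate for 16 h at 37 C, following a 2 h compound exposure.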

[18] = qHTS assay to identify small molecule agonists of the AP-1 signaling pathway - cell viability counter screen (AID 1159525); also: nearly all actives have a fitted effect of over 55% in size
Procedure, shortened: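 Same-well cytotoxicity counter screen of the Tox21 10K library in ME-180 cells. The readout is ATP-dependent luminescence after 5 h compound treatment. Data are normalised to DMSO and tetra n-octyl ammonium bromide controls.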

[19] = qHTS assay to identify small molecule agonists of the AP-1 signaling pathway (AID 1159526)
[20] = molecular target: Retinoic acid receptor RXR-alpha (Homo sapiens) (UniProt P19793); assay: qHTS assay to identify small molecule agonists of the RXR signaling pathway (AID 1159527); also: nearly all actives have a fitted effect of over 35% in size
Procedure, shortened: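 qHTS of the Tox21 10K library in GeneBLAzer RXR-alpha HEK 293T cells carrying a beta-lactamase reporter […]; 16 hr treatment, 9-cis retinoic acid as agonist control, FRET read-out.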

Measured: Potency

Sequence of Vitamin D3 receptor (Homo sapiens) (P11473 whole entry, looked up): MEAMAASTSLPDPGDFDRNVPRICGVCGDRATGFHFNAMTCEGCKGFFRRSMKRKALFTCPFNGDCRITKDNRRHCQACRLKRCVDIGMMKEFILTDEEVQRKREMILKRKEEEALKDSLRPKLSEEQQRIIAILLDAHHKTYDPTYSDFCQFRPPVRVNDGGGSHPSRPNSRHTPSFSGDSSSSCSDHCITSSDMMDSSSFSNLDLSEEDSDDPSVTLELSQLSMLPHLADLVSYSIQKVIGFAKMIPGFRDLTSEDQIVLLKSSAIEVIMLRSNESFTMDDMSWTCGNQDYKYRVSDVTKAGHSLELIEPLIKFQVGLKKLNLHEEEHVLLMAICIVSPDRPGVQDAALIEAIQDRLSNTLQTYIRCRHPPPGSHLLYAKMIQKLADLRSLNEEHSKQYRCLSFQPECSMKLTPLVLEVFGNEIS
Sequence of Retinoic acid receptor RXR-alpha (Homo sapiens) (P19793 whole entry, looked up): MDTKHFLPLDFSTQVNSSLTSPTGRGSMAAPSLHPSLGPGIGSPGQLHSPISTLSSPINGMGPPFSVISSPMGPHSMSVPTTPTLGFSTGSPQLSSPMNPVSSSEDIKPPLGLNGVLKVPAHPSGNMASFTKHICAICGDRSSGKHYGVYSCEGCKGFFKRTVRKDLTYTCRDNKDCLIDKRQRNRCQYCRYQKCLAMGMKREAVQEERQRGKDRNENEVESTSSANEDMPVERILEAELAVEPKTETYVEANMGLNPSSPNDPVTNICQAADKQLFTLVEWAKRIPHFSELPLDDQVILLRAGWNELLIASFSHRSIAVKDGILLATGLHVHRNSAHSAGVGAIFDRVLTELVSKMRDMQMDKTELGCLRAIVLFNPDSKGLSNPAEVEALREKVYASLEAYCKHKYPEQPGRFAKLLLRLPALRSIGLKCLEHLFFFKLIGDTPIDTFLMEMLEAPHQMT
Sequence of Bile acid receptor (Homo sapiens) (Q96RI1 whole entry, looked up): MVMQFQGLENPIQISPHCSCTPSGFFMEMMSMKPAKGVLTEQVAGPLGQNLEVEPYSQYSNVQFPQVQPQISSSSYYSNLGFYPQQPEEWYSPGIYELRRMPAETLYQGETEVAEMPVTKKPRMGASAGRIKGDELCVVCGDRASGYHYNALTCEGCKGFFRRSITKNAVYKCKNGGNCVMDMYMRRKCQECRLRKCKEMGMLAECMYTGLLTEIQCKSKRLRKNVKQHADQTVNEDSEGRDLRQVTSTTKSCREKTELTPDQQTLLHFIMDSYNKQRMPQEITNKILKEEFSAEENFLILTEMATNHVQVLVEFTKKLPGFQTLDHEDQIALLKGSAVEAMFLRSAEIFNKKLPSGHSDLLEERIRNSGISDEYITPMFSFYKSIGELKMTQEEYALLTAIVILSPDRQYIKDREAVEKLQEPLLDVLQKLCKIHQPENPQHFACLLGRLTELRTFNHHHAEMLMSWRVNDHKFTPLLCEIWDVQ
Sequence of Peroxisome proliferator-activated receptor delta (Homo sapiens) (Q03181 whole entry, looked up): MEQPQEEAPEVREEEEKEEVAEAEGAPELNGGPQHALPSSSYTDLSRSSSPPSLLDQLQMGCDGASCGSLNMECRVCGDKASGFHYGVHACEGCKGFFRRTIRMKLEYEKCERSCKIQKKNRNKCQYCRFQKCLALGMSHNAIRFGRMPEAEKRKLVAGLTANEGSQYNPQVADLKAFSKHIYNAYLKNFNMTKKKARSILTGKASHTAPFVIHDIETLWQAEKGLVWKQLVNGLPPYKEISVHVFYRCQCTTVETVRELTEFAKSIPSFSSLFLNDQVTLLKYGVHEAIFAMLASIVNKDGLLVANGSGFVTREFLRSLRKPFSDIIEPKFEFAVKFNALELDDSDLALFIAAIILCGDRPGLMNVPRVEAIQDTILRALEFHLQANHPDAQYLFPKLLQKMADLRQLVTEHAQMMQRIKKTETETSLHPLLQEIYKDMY

CC12CCC(C(=O)C1=O)C2(C)C (stereo unspecified)
inactive: all assays above

CC(C)(C)c1ccc(-c2ccc(C(C)(C)C)cc2)cc1
not listed: [9] | [10]
inactive: all other assays above

CN1CCC(=C2c3ccccc3CCc3cccnc32)CC1
not listed: [5] | [7] | [11] | [12]
inactive: all other assays above

CN1[C@@H]2CC[C@H]1CC(OC(=O)C(O)c1ccccc1)C2 (stereo partly specified)
not listed: [4] | [5] | [7] | [11]
inactive: all other assays above

CC(CC=O)CC(C)(C)C (stereo unspecified)
not listed: [10] | [12]
inactive: all other assays above

COc1ccccc1OCC1CNC(=O)O1 (stereo unspecified)
not listed: [5] | [7] | [9]
inactive: all other assays above

Nc1ccn([C@@H]2O[C@H](CO)[C@@H](O)[C@@H]2O)c(=O)n1
active: [17] 8.63 µM
not listed: [5]
inactive: all other assays above

CC(C)(C)OC(=O)c1cccc(N)c1
not listed: [5] | [6] | [7] | [9] | [12]
inactive: all other assays above

C=COC(=O)C(C)(CC)CCC(C)C (stereo unspecified)
not listed: [8] | [9] | [10]
inactive: all other assays above

NC(=O)N1c2ccccc2CC(=O)c2ccccc21
not listed: [5] | [7] | [9] | [10]
inactive: all other assays above

COc1ccc2cc1Oc1cc3c(cc1OC)CC[N+](C)(C)[C@H]3Cc1ccc(cc1)Oc1c(OC)c(OC)cc3c1[C@@H](C2)[N+](C)(C)CC3
not listed: [5] | [7] | [11]
inactive: all other assays above

Cc1onc(-c2c(Cl)cccc2Cl)c1C(=O)Cl
not listed: [5] | [7] | [10]
inactive: all other assays above

CCOC(=O)COc1cc(-n2ncc(C(F)(F)F)c(C)c2=O)c(F)cc1Cl
not listed: [5] | [7] | [9] | [10]
inactive: all other assays above

CCOc1ccccc1OCC
not listed: [5] | [6] | [7]
inactive: all other assays above

c1ccc(CCc2ccccc2)cc1
not listed: [9] | [11] | [12]
inactive: all other assays above
